Laboratory results reported in ChEMBL document CHEMBL4513216, “Probing the Open Global Health Chemical Diversity Library for Multistage-Active Starting Points for Next-Generation Antimalarials” (ACS Infect Dis, 2020).
The campaign covered roughly 65,000 compounds. About 2,100 (3.2%) showed an effect of 50% or more. The median lay at about -52%. What follows is part of a selection rich in strong results, with near analogues and random picks from the rest.

system: Plasmodium falciparum; experiment: Screen against P. falciparum Asexual Blood Stage (ABS), at 5uM; format: functional, Dd2; settings: tested at 5 uM

Structure (SMILES)	INHIBITION [%]
CN1C(=O)C2(CCNCC2)c2cc(F)ccc21	-85.9
O=C(Cc1ccccn1)N1CCN2C[C@H](OCCN3CCCC3)C[C@H]2C1	2.21
O=C(c1ccc(-n2cccn2)nc1)N1CCC(c2ccc(O)cc2)CC1	75.1
Fc1cnccc1CN1CCC2(CCNCC2)C1	-66.9
CC(C)CC(=O)N1CCC2(CC1)OCCO2	-80.4
Cc1noc(C)c1C(=O)N1CCOC2(COCCN(C(C)C)C2)C1 (stereo not given)	-57.3
Cc1noc(C)c1CN1C[C@@H]2C[C@H](C(=O)NCC3CC3)N(C)[C@@H]2C1	-8.05
CN1CCN(S(=O)(=O)c2cccc(F)c2)Cc2cccnc21	-37.8
COc1ccc(-c2ccccc2CCN)c(OC)c1OC	81.8
COCCN1C[C@H]2[C@@H](C1)N(C(=O)COc1ccccc1)CC[C@H]2OC	-98.8
Fc1ccccc1CN1CCCC2(CCN(c3ncccn3)C2)C1 (stereo not given)	-15.8
NC(=O)CN1CCCCC1c1ccc(-n2ccnc2)nc1 (stereo not given)	-59.6
CCc1c(C)[nH]c(C2(N)CCCCC2)nc1=O	-26.9
COc1ccccc1C1(NCc2c(C)nc3c(C)cccn23)CCCC1	89.2
CS(=O)(=O)N1CCC2(CCCN(Cc3ccccn3)C2)CC1	-200
O=C(c1ccc(F)c(Cl)c1)N1C[C@H]2CC[C@@H](C1)N(Cc1ccccc1)C2	74.1
CSC(C)CCN1CCC(n2cc(C3CCCCC3)nn2)CC1 (stereo not given)	78.4
c1cncc(CN2C[C@H]3CCC[C@@H](CNc4cnccn4)[C@H]3C2)c1	-3.45
Cc1noc(C)c1CN1CCCC2(CCN(C(=O)NC3CC3)C2)C1 (stereo not given)	-183
CCOC[C@@H]1CCC[C@@]12CN(Cc1cccnc1)CCO2	-129
Cc1ccc(N2C[C@@H]3CN(Cc4ccoc4)CCO[C@@H]3C2)nn1	-14.1
CC(C)C(NC(=O)c1ccco1)C(=O)N1CCC2(CC1)OCCO2 (stereo not given)	-80.1
CCc1[nH]c2c(CNc3cc(C)nc(NC)n3)cc(C)cc2c1C	85.1
CN(C)CCNC(=O)C1Cc2nc(-c3ccccc3)sc2N1CC1CC1 (stereo not given)	89.7
O=C([C@@H]1Cc2[nH]cnc2CN1Cc1cc2ccccc2o1)N1CCCC1	95
COCCN1C(=O)C2(CCN(CC3CC3)CC2)c2ccccc21	-18
O=C(Cc1ccccc1)N1CCN(Cc2noc(C3CC3)n2)CC1	-62.4

Structure (SMILES)	INHIBITION [%]
COC(=O)NCC1CCC2(CCNCC2)O1 (stereo not given)	-44.6
CCC/C=C/c1ccc(CN2CCN(C)CC2)cn1	0.24
Cc1cccc(CO[C@@H]2C[C@H]3CN(c4ncccn4)CCN3C2)n1	-75.8
CCN1CCC(CNCc2cc(C)ccc2OC)C1 (stereo not given)	82.7
O=C(O)[C@]12CCCN(C3CCOC3)C[C@H]1CN(c1ncccn1)C2 (stereo not given in full)	-128
Cc1cc(-c2nn(C)c(Cl)c2CN2CCCCC(N)C2)no1 (stereo not given)	70.3
O=C(c1cccc(-n2cnnn2)c1)N1CCC2(CC1)OCCO2	-24.5
CCN(C)CC1CCN(S(=O)(=O)c2cc(C)c(F)cc2Cl)C1 (stereo not given)	79.3
COCCN1CCN(S(=O)(=O)C2CC2)Cc2cccnc21	-40.8
CN(Cc1n[nH]c2c1CCCC2)c1nc(C2CC2)nc2c1CCNCC2	89.5
CN1CCN(c2ccc(NC(=O)c3cccs3)c(C(F)(F)F)c2)CC1	73.6
Cc1noc(C)c1CN1C[C@H](OCC2CC2)[C@H]2OCCC[C@H]21	-58
O=C(Cc1ccc(O)c(Cl)c1)N1CCN(CC2CC2)[C@@H]2CS(=O)(=O)C[C@@H]21	-53.2
CS(=O)(=O)CCCNC1(c2cccc(Cl)c2)CCCC1	76
CC(C)n1cc(C(=O)NC2CN3CCC2CC3)c2ccccc21 (stereo not given)	-24.9
CN(C)CCN1CCO[C@H]2CN(Cc3ccccn3)C[C@H]21	11.1
CN1CCN(Cc2cccc(C#N)c2)Cc2cccnc21	-71
CC(C)c1ncc(Cl)c(C(=O)N2CCN3CCCCC3C2)n1 (stereo not given)	-158
CN1CCN([C@@H]2CN(C(=O)Cc3ccsc3)[C@@H]3CCCO[C@H]23)CC1	-66.9
Cn1cc(CN2C[C@@H]3OCCN(c4ncccn4)[C@@H]3C2)cn1	-106
O=C(NCCCN1CCCCC1)c1ccc(-n2ccc3ccccc32)s1	79
Oc1cccc(CN2C[C@@H]3CC[C@H]2CN(Cc2ccncc2)C3)c1	-31.9
NC(=O)C1(Cc2ccc(-c3ccccc3)cc2)CCNC1 (stereo not given)	92.7
c1cncc(CN2CCCC3(COCCN(c4nccs4)C3)C2)c1 (stereo not given)	10.9
Cc1cc(CN2CCO[C@H]3[C@H](OCc4csc(C)n4)CC[C@@H]32)no1	-73.3
Cc1cc(N2CCCN3CCC[C@H]3C2)n2nc(C)c(C)c2n1	9.89
CN(C)Cc1cc(C2CCCCN2S(=O)(=O)c2cccc(Cl)c2)nn1C (stereo not given)	78.8

Structure (SMILES)	INHIBITION [%]
Cc1oc(-c2ccco2)nc1CC(=O)N1CCN(CC(C)O)CC1 (stereo not given)	-65.7
COc1ccc(Cl)cc1CC(=O)N1CCN(CCO)CC1	-118
O=C1C[C@@H]2[C@H](CCN2Cc2ccccn2)N1Cc1ccncc1	19.2
Cc1n[nH]c2c1C(c1ccncc1)SCC(=O)N2 (stereo not given)	-28
c1ccc(CN2C[C@@H]3COC[C@]3(COCC3CCOCC3)C2)nc1	-61.3
c1ccc(CO[C@@H]2CN(Cc3nccs3)[C@@H]3COC[C@@H]32)nc1	-84.8
CCc1ccc(CN2CC[C@@H]3NC(=O)CC[C@@H]32)o1	11.1
Cc1cc2c(c(-c3c[nH]c(C)n3)c1)OC(CN)C2 (stereo not given)	80.1
Cc1nccn1CCN(C)c1nc(-c2ccc(Cl)cc2)nc2c1CNC2	70.5
Cc1cnn(CCCNCc2csc(COc3ccccc3)n2)c1	70.9
O=C1CC[C@H]2[C@H](CCN2Cc2ccccn2)N1CC1CCOCC1	-82.3
CC(C)C(NC(=O)c1ccccc1)C(=O)N1CCC2(CC1)OCCO2 (stereo not given)	-37.3
Cc1ccc(C)c(OCCNC(=O)[C@@H]2CCCCN2)c1	79.4
CC(=O)N(c1ccc(C)cc1)c1nc(CN2CCCC(C)C2)cs1 (stereo not given)	83.2
Cc1cccc(CN2CC[C@@H]3[C@@H]2CCN3C(=O)c2cnoc2C)n1	-26.9
Cn1cnc(S(=O)(=O)N2C[C@H]3CN(Cc4cccnc4)C[C@H]3C2)c1	-85.8
CCc1ncc(CN2C[C@@H]3CC[C@H]2CN(C(=O)C2CCC2)C3)cn1	-85.5
CCC(O)CN1CCN(C(=O)Cc2ccc(OC)cc2OC)CC1 (stereo not given)	-2.14
CC(C)[C@@H]1CN(C(=O)C2(c3ccccc3)CCN(C)CC2)C[C@H]1C(=O)O	-65.7
CCN(CC)CCN(C)c1nc(-c2ccc(Cl)cc2)nc2c1CNC2	88.3
COCCN1CCO[C@H]2[C@H](OCc3cccc(C)n3)CC[C@@H]21	-74.3
c1ccc(-c2nnc(CNC3CCCN(c4cccnn4)C3)o2)cc1 (stereo not given)	75.8
CO[C@H]1CCN(S(=O)(=O)N(C)C)[C@@H]2CN(Cc3cccnc3)C[C@H]12	-7.26
Fc1ccc2[nH]c3c(c2c1)CCN1C(c2ccccn2)N2CCC31CC2 (stereo not given)	81.2
Cc1nc(CC(=O)N2CCN(CCOc3ccccc3)CC2)cs1	-22.5
Cc1cccc(CN2C[C@@H]3COC[C@]3(COCC(=O)N(C)C)C2)n1	-104
CCc1[nH]c2c(CNc3nc(C)cc(NC)n3)cc(C)cc2c1C	89

Structure (SMILES)	INHIBITION [%]
COc1cccc2c(=O)n(C3CCNCC3)cnc12	-104
Cc1cccc(CN2CCCC[C@H]3CN(c4ncccn4)C[C@H]32)c1	-35.2
COc1cc(N2CCN(CC3CC3)c3nc(C)ccc3C2)ncn1	-65.6
Cc1cc(N(C)C)nc(C2CCCNC2)n1 (stereo not given)	-54.7
COc1cc(CNCC(O)c2ccc(C)cc2)cc2c1OCCO2 (stereo not given)	48.2
CCOCC(O)CN1CCN(C(=O)Cc2ccccc2Cl)CC1 (stereo not given)	-121
Cc1ccc2c(CC(=O)N3C[C@@H](O)[C@H](N(C)C)C3)coc2c1	9.22
c1cnc(N2CCN3C[C@H](Oc4cncnc4)C[C@H]3C2)nc1	-102
Cc1noc(C)c1CN(Cc1cccnc1)C1CN2CCC1CC2 (stereo not given)	-110
O=S(=O)(C1CC1)N1CCC2(CCCN(Cc3ccccn3)C2)C1 (stereo not given)	12.2
c1ccc(CN2CC[C@H]3CO[C@H](CNc4ncccn4)[C@H]3C2)cc1	-6.23
Cc1cc(-c2cc(S(=O)(=O)N3C[C@H](C4CC4)[C@@H](N)C3)c(C)s2)on1	71.2
FC(F)(F)c1ccccc1CCC1CCCN(Cc2cscn2)C1 (stereo not given)	79.6
Cc1noc(C)c1CN1CC[C@H]2OCC[C@@]2(C(=O)N(C)C)C1	-41.2
O=C1CO[C@H]2CN(C3CCOCC3)C[C@H]2N1Cc1ccncc1	-53.2
COc1ccccc1C(C)(C)NCc1ccc(C)o1	77.9
CC(C)(C)n1ncc2c1NC(=O)CSC2c1ccc2c(c1)OCO2 (stereo not given)	-138
Cc1nc(C2(NCC(=O)NCc3cccs3)CCCCC2)no1	-130
Cc1ccc(NC(=O)CNC(C)Cc2ccsc2)cc1F (stereo not given)	22.9
CC(C)c1nc(CC(=O)N2CCN(C)CC2c2ccccc2)cs1 (stereo not given)	-16.5
Cc1noc(C)c1CN1C[C@H](OCC2CC2)[C@H]2COC[C@H]21	-54.7
COc1ccccc1OCCN(C)c1cc(C)nc(N)n1	70.2
Cc1cccc(OCC(=O)N2CCN(C3CCOC3=O)CC2)c1C (stereo not given)	-13.7
CN(C)C(=O)[C@@H]1C[C@@H]2CCN(Cc3ccncc3)C[C@@H]2O1	-19.3
